High-throughput results deposited in PubChem BioAssay by National Center for Advancing Translational Sciences (NCATS).
Compounds with a hit are over-represented: about 19% of the library has one in this group of screens.
HT1080-NT tox: qHTS for induction of synthetic lethality in tumor cells producing 2HG: qHTS for the HT-1080-NT fibrosarcoma cell line | 1.6% of 360,000 active | HT-1080-NT fibrosarcoma viability, CellTiter-Glo ATP luminescence, 48 h | Potency, µM (series often up to 46.1 µM), actives largely listed as cytotoxic | AID 686970, 2013;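 note: NT is the 2HG producing partner of a matched IDH1 knockdown line; nearly all actives have a fitted effect of over 55% in size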
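Viability of the 2HG-overproducing fibrosarcoma line after 48 hours of compound exposure at 37 degrees C was determined by luminescence with CellTiter-Glo, and concentration-effect curves were then fitted and categorized.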
DT40 TDP1 no CPT: qHTS for Inhibitors of human tyrosyl-DNA phosphodiesterase 1 (TDP1): qHTS in cells in absence of CPT; Potency, µM (top dose mostly 46.2 µM), actives largely listed as inhibitors; DT40 Tdp1-/- hTDP1 cells, no CPT, ATP luminescence, 48 h; 15% of 420,000 active; AID 686978, 2013; note: nearly all actives have a fitted effect of over 55% in size
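No-CPT arm: Tdp1-/-;hTDP1 DT40 cells (400/well) plus compounds, incubated ≥48 hr at 37 °C. Readout CellTiter-Glo luminescence.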
DT40 TDP1 CPT: qHTS for Inhibitors of human tyrosyl-DNA phosphodiesterase 1 (TDP1): qHTS in cells in presence of CPT; 12% of 420,000 active; Potency, µM (top dose mostly 46.2 µM), hits mostly inhibitors; AID 686979, 2013; chicken DT40 Tdp1-/-;hTDP1 cells + 20 nM CPT, ATP luminescence, 48 h; note: nearly all actives have a fitted effect of over 55% in size
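Cell growth measured by CellTiter-Glo luminescence after a minimum 48 h, 37 C compound exposure with 20 nM CPT in Tdp1-knockout DT40 cells stably expressing hTDP1, seeded 400/well; qHTS titration format.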
IL1B secr inh: qHTS for Inhibitors of Inflammasome Signaling: IL-1-beta AlphaLISA Primary Screen; THP-1 LPS/ATP IL-1B secretion, AlphaLISA, 16 h; hits give low values; activity change, % at 57.5 µM; 4.7% of 360,000 active; in the data active = activity change below about -50%; inconclusive = mostly about -30% to -49%
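THP-1 cells pretreated 1 hr with compounds (up to 57.5 uM final), then stimulated with LPS (250 ng/mL final) plus ATP (1.25 mM final); secreted IL-1B measured by AlphaLISA after 16 hr, decreased signal indicating inhibition.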
HT1080 IDH1KD tx: qHTS for induction of synthetic lethality in tumor cells producing 2HG: qHTS for the HT-1080-IDH1KD cell line | HT-1080 IDH1 knockdown viability, ATP luminescence, 48 h | Potency, µM (highest dose often 46.1 µM), most hits filed as cytotoxic | 2% of 360,000 active | AID 686971, 2013
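After a 2 h attachment period, IDH1KD HT-1080 cells took pin-transferred compound for 48 h at 37 °C; ATP-based luminescence after 10 min room-temperature reagent incubation reported viability.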
Hits are given with their value; [ ] = remark or other dose. Unless noted, calls come from the whole dose curve; as a rule, active = well fitted curve in the direction sought with a large enough effect; inconclusive = small, poorly fitted or top-dose-only effect, or another doubt; inactive = no such curve, though single readings can be large; an effect the other way counts as inactive or inconclusive.

COc1ccc(NC(=O)c2cc(C(C)=O)n3ccccc23)cc1 was read as DT40 TDP1 no CPT inconclusive and DT40 TDP1 CPT inactive.
Screening CCCOc1cccc(C(=O)NCCNC(=O)c2cnccn2)c1 returned HT1080-NT tox inactive, DT40 TDP1 no CPT inactive, DT40 TDP1 CPT inactive, IL1B secr inh inactive and HT1080 IDH1KD tx inactive.
`CCN(CC(=O)Nc1ccccc1OC)CC(=O)Nc1sccc1C#N` gave HT1080-NT tox inactive, DT40 TDP1 no CPT inconclusive, DT40 TDP1 CPT inconclusive, IL1B secr inh inactive and HT1080 IDH1KD tx inactive.
For CN(C)c1ccc(NS(=O)(=O)c2cc3c4c(c2)CC(=O)N4CCC3)cc1 the results were HT1080-NT tox inactive, DT40 TDP1 no CPT inconclusive, DT40 TDP1 CPT inconclusive, IL1B secr inh inactive and HT1080 IDH1KD tx inactive.
COC(=O)[C@]12CCCCC=C1N(Cc1cccc3ccccc13)C(=O)[C@H](CC(=O)N1CCCC1)C2 was read as HT1080-NT tox inconclusive, DT40 TDP1 no CPT 20.6µM, DT40 TDP1 CPT inconclusive, IL1B secr inh inactive and HT1080 IDH1KD tx inconclusive.
For COc1cccc(Cn2c(=O)c(-c3ccc(F)cc3)nc3cnc(OC)nc32)c1 the results were DT40 TDP1 no CPT inactive and DT40 TDP1 CPT inactive.
Cc1ccc(S(=O)(=O)Nc2cc3c(cc2C)n(C)c(=O)c(=O)n3C)c(C)c1 was read as DT40 TDP1 no CPT inconclusive and DT40 TDP1 CPT inactive.
For Cc1csc2c(N3CCN(C(=O)Nc4ccccc4)CC3)ncnc12 the results were HT1080-NT tox inactive, DT40 TDP1 no CPT 16µM, DT40 TDP1 CPT 9.2µM, IL1B secr inh inconclusive and HT1080 IDH1KD tx inactive.
`C=CCOc1c(Br)cc(CNc2ccc(NC(=O)CCC)cc2)cc1OCC` gave HT1080-NT tox inactive, DT40 TDP1 no CPT 16µM, DT40 TDP1 CPT inconclusive, IL1B secr inh inactive and HT1080 IDH1KD tx inactive.
`CCC1CN(C(=O)N2CCC(C(=O)NCc3ccccc3OC)CC2)c2ccccc2O1` (stereo not drawn) gave HT1080-NT tox inactive, DT40 TDP1 no CPT inconclusive, DT40 TDP1 CPT inconclusive, IL1B secr inh inactive and HT1080 IDH1KD tx inactive.
For COc1ccc(/C=C2/CCCC(C(=O)C(F)(F)F)=C2O)cc1OC the results were HT1080-NT tox inactive, DT40 TDP1 no CPT 18µM, DT40 TDP1 CPT 23µM, IL1B secr inh inconclusive and HT1080 IDH1KD tx inactive.
For CC(NC(=O)COc1ccccc1Cl)c1ccccc1 (stereo not drawn) the results were HT1080-NT tox inactive, DT40 TDP1 no CPT inconclusive, DT40 TDP1 CPT inactive, IL1B secr inh inactive and HT1080 IDH1KD tx inactive.
O=[N+]([O-])c1cccc(/C=N\N=C2c3ccccc3-c3ccccc32)c1O was read as HT1080-NT tox inactive, DT40 TDP1 no CPT 16µM, DT40 TDP1 CPT inconclusive, IL1B secr inh inactive and HT1080 IDH1KD tx inactive.
For COC(=O)Cn1c(=NC(=O)C2COc3ccccc3O2)sc2cc(S(N)(=O)=O)ccc21 (stereo not drawn) the results were HT1080-NT tox inactive, DT40 TDP1 no CPT 18µM, DT40 TDP1 CPT inconclusive, IL1B secr inh -52 and HT1080 IDH1KD tx inactive.
`Cc1ccc(NC(=O)c2ccc3c(c2)OCO3)cc1Cl` gave HT1080-NT tox inactive, DT40 TDP1 no CPT inactive, DT40 TDP1 CPT inactive, IL1B secr inh inactive and HT1080 IDH1KD tx inactive.
`Cc1cc(C(C)(C)C)ccc1OCCCCN1CCCC1` gave HT1080-NT tox inactive, DT40 TDP1 no CPT inconclusive, DT40 TDP1 CPT inconclusive, IL1B secr inh inactive and HT1080 IDH1KD tx inactive.
`CCn1c2ccccc2c2cc(/C=N/n3c(-c4cc(C)[nH]n4)n[nH]c3=S)ccc21` gave HT1080-NT tox inactive, DT40 TDP1 no CPT inconclusive, DT40 TDP1 CPT 21µM, IL1B secr inh inactive and HT1080 IDH1KD tx inconclusive.
Screening Cc1cc(NC(=O)CS(=O)(=O)c2cn(Cc3ccc(F)cc3)c3ccccc23)no1 returned HT1080-NT tox inactive, DT40 TDP1 no CPT 10µM, DT40 TDP1 CPT 21µM, IL1B secr inh inactive and HT1080 IDH1KD tx inactive.
`O=C(c1cc2sccc2n1Cc1ccc(F)cc1)N1CCN(c2nc3ccccc3s2)CC1` gave HT1080-NT tox inactive, DT40 TDP1 no CPT 21µM, DT40 TDP1 CPT 13µM, IL1B secr inh inactive and HT1080 IDH1KD tx inconclusive.
Screening CCC(c1nnnn1-c1ccc2c(c1)OCCO2)N1CCN(CCN2CCOCC2)CC1 (stereo not drawn) returned HT1080-NT tox inactive, DT40 TDP1 no CPT inactive, DT40 TDP1 CPT inactive, IL1B secr inh inactive and HT1080 IDH1KD tx inactive.
Screening O=C(NCc1ccco1)Nc1ccc2nsnc2c1 returned HT1080-NT tox inconclusive, DT40 TDP1 no CPT 15µM, DT40 TDP1 CPT 18µM, IL1B secr inh -75 and HT1080 IDH1KD tx inconclusive.
For Cn1nc(-c2ccccc2)c(CO)c1Oc1ccc(F)cc1 the results were HT1080-NT tox inactive, DT40 TDP1 no CPT inconclusive, DT40 TDP1 CPT inconclusive, IL1B secr inh inactive and HT1080 IDH1KD tx inactive.
Screening O=C(Cc1ccccc1[N+](=O)[O-])NCC1(c2cccc3c2OCO3)OCCO1 returned HT1080-NT tox inactive, DT40 TDP1 no CPT inactive, DT40 TDP1 CPT inactive, IL1B secr inh inactive and HT1080 IDH1KD tx inactive.
For Fc1ccc(CCNc2ncnc3[nH]ncc23)cc1 the results were HT1080-NT tox inactive, DT40 TDP1 no CPT 16µM, DT40 TDP1 CPT inconclusive, IL1B secr inh inactive and HT1080 IDH1KD tx inactive.
For Cc1ccc2c(C)c(C(=O)NCC3CCOCC3)oc2c1C the results were HT1080-NT tox inactive, DT40 TDP1 no CPT inconclusive, DT40 TDP1 CPT inconclusive, IL1B secr inh inconclusive and HT1080 IDH1KD tx inactive.
`COc1cc(/C=C/c2nc(C#N)c(N3CCC(C)CC3)o2)cc(OC)c1OC` gave DT40 TDP1 no CPT 7.3µM and DT40 TDP1 CPT 10µM.
Screening NC(=O)c1nnsc1Sc1c(C(N)=O)nnn1-c1cccc(N)c1 returned HT1080-NT tox inactive, DT40 TDP1 no CPT inactive, DT40 TDP1 CPT inactive, IL1B secr inh inconclusive and HT1080 IDH1KD tx inactive.
Cc1ccccc1Oc1nc2c(C)cccn2c(=O)c1/C=C(\C#N)C(=O)NC1CCS(=O)(=O)C1 (stereo not drawn) was read as HT1080-NT tox inconclusive, DT40 TDP1 no CPT 20.6µM, DT40 TDP1 CPT 11.6µM, IL1B secr inh -96.7 and HT1080 IDH1KD tx 13µM.
CC1=CC(C)(C)N2C(=O)C(=O)c3cc(OC(=O)c4ccco4)cc1c32 was read as HT1080-NT tox 2.3µM, DT40 TDP1 no CPT 1.2µM, DT40 TDP1 CPT 0.65µM, IL1B secr inh inactive and HT1080 IDH1KD tx 16µM.
CC1(C(=O)OCC(=O)Nc2cccc(S(=O)(=O)NC3=NCCCCC3)c2)CC1(Cl)Cl (stereo not drawn) was read as HT1080-NT tox inactive, DT40 TDP1 no CPT inactive, DT40 TDP1 CPT inconclusive, IL1B secr inh inactive and HT1080 IDH1KD tx inactive.
Screening Cc1cnn(C(=S)NCC2CCCO2)c1 (stereo not drawn) returned HT1080-NT tox inactive, DT40 TDP1 no CPT inactive, DT40 TDP1 CPT inactive, IL1B secr inh inactive and HT1080 IDH1KD tx inactive.
